# PubChem BioAssay AID686979 (National Center for Advancing Translational Sciences (NCATS), 2013)
# Out of some 420,000 compounds screened, about 50,000 (12%) were called active. Where a call stands in place of a potency, no number is given. Another 26% or so got no clear call; they are omitted. Only a selection was taken, and actives are over-represented in it overall. A number with no mark means an inactive call. The call rests on the fitted dose curve; in most records, active means well fitted inhibition curve with a large enough effect; inconclusive means small, poorly fitted or top-dose-only effect; inactive means flat fitted curve, though single readings scatter.
# Test: qHTS for Inhibitors of human tyrosyl-DNA phosphodiesterase 1 (TDP1): qHTS in cells in presence of CPT; further: nearly all actives have a fitted effect of over 55% in size
# Conditions: chicken DT40 Tdp1-/-;hTDP1 cells + 20 nM CPT, ATP luminescence, 48 h; series mostly up to 46.2 µM
# Procedure, shortened: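 Chicken DT40 Tdp1-/- cells complemented with human TDP1, 400 cells/well, exposed to compounds plus 20 nM camptothecin for at least 48 h at 37 C; viability read as ATP content by CellTiter-Glo luminescence.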
# Potency means the concentration at half of the fitted maximal effect.
SMILES,Potency,"activity change, negative = growth inhibition"
COc1cccc2c(O)cc(=O)n(C)c12,inactive,–
Nc1nc(SCC(=O)NNc2c(Cl)cc(Cl)cc2Cl)n[nH]1,inactive,–
COc1ccc(/C=C/C(=O)c2cc(Br)ccc(=O)c2O)cc1,14.6 µM (active),–
COc1ccc(CCn2c(=N)c(C(=O)NCc3ccco3)cc3c(=O)n4cccc(C)c4nc32)cc1,20.6 µM (active),–
CCC(=O)N1CCc2cc(Br)cc(S(=O)(=O)NCc3ccc(Cl)cc3)c21,inactive,–
O=C(CN1CCN(S(=O)(=O)/C=C/c2ccccc2)CC1)Nc1ccc(N2CCOCC2)cc1,inactive,–
CCN(CC)CCN(C(=O)c1cc(Cl)sc1Cl)c1nc2cc3c(cc2s1)OCO3,inactive,–
COc1ccc(NC(=O)C[C@H]2C(=O)N(CCc3ccccc3)C[C@@H]2C)cc1,inactive,–
Cc1cc(C)c2nc(SCC(=O)N(C)C3CCS(=O)(=O)C3)cc(C)c2c1 (centres undefined),23.1 µM (active),–
O=C(OCc1nnc(-c2ccccc2)o1)c1cc(=O)[nH]c2ccccc12,inactive,–
Cc1sc2nc(SCC(N)=O)n(C)c(=O)c2c1C,inactive,–
COc1cccc(-n2c(=O)c3c(C)c(C(=O)N(C)C)sc3n(CC(=O)NCCc3ccc(OC)c(OC)c3)c2=O)c1,inactive,–
CC(=O)NC(=O)c1ccccc1O,inactive,–
O=S(=O)(c1ccc(NC(=S)NN=C(C2CC2)C2CC2)cc1)N1CCOCC1,inactive,–
CCOc1ccc(NC(=O)CN(Cc2ccccc2)S(=O)(=O)c2ccc(Cl)cc2)cc1,inactive,–
CCOC(=O)c1c(-c2ccc(-c3ccccc3)cc2)csc1NC(=O)CCC(=O)O,inactive,–
CC(C)N(Cc1ccccc1)C(=S)Nc1ccc(OC(F)F)cc1,inactive,–
Cc1ccc2cc(CCNC(=O)c3c(-c4ccccc4Cl)noc3C)c(=O)[nH]c2c1,23.1 µM (active),–
COc1ccc(C(=O)NC(C)c2nccs2)cc1OC1CCN(C(C)C)CC1 (centres undefined),inactive,–
O=C(COc1ccc([N+](=O)[O-])cc1)Nc1cccc(C(=O)Nc2ccccc2C(=O)O)c1,inactive,–
S=C(NCCc1ccccc1)Nc1ccccc1,inactive,–
Cc1ccc(CC(=O)Nc2ccc(OC(F)F)c(Cl)c2)cc1C,inactive,–

SMILES,Potency,"activity change, negative = growth inhibition"
Cc1ccc(NC(=O)C(C)c2cccc(C(=O)c3ccccc3)c2)cc1 (centres undefined),14.6 µM (active),–
CC(C)=NN1C(=O)c2ccccc2NC1(C)C,inactive,–
CCOc1ccc(NC(=O)CN(C)C(=O)COc2cccc(CC)c2)cc1OCC,inactive,–
CC1CCCCC1NC(=O)COc1ccc(C#N)cc1 (centres undefined),inactive,–
CCOc1ccc(N(CC(=O)NCC2CCCO2)S(=O)(=O)c2ccc(C)cc2)cc1 (centres undefined),inactive,–
COc1ccc(NC(=O)c2cc(-c3ccc(C)cc3)on2)cc1,inactive,–
O=C(NCCOc1ccccc1)c1ccccc1,inactive,–
Cc1cccc(C)c1NC(=O)C(Cl)C(=O)c1ccccc1 (centres undefined),5.17 µM (active),–
CCCOc1ccc(C(=O)C(CCC(CNCC)C(=O)c2ccc(OCCC)cc2)CNCC)cc1 (centres undefined),0.651 µM (active),–
Cc1nn(C(=O)c2c(F)cccc2F)c(C)c1S(=O)(=O)N1CCOCC1,inactive,–
CCOC(=O)c1ccc(NC(=O)CC2C(=O)N(c3cccc(OC)c3)C(=O)N2C2CCCCC2)cc1 (centres undefined),20.6 µM (active),–
O=C(NCc1ccccn1)[C@@H]1CCCN1C(=O)[C@@H]1CCCN1C(=O)c1ccccc1,inactive,–
O=C(COC(=O)CNS(=O)(=O)c1ccc(F)c(F)c1F)NC1CCCC1,inactive,–
O=C1c2ccccc2C(=O)c2c1cccc2N1CCN(C/C=C/c2ccccc2)CC1,inactive,–
Cc1ccc(NC(=S)N2CCCC(c3ccccc3)=N2)cc1,inactive,–
CNC(=O)C[C@H]1C(=O)N(Cc2ccccc2)C[C@@H]1CSC,inactive,–
C=CCn1c(SCc2ccc(C(=O)NCCO)cc2)nc2ccccc2c1=O,inactive,–
COc1ccc(C)cc1Nc1nc(C)nc2c1oc1ccccc12,inactive,–
OCC[C@H]1C[C@H](O)[C@@H](O)[C@]2(CCc3ccccc3O2)O1,inactive,–
Cn1cc(C2OC(=O)c3ccccc32)c2ccccc21 (centres undefined),inactive,–
CNC(=O)N1c2ccccc2C=Cc2ccccc21,inactive,–
Cc1ccc(Cc2nnc(SCC(=O)Nc3ccc(C)cc3C)[nH]c2=O)cc1,inactive,–

SMILES,Potency,"activity change, negative = growth inhibition"
CC(C)N1C[C@@H](NCc2ccccc2O)C[C@H]1C(=O)N1CCN(c2cccc(C(F)(F)F)c2)CC1,–,-8.03% [at 9.04 µM]
Cc1ccccc1Nc1nc(N)nc(COC(=O)CCC(=O)c2ccc(F)cc2)n1,inactive,–
Cc1ccc2c(C)nc(N3CCCC(C(=O)NC(C)(C)CO)C3)nc2c1 (centres undefined),–,-5.72% [at 9.04 µM]
Cc1ccc(Nc2nnc(SC(C)C(=O)NC3CC3)s2)cc1 (centres undefined),inactive,–
COc1ccccc1/C=N/N1CCN(Cc2ccccc2Cl)CC1,inactive,–
Cc1ccc(C2Nc3cccc4cccc(c34)N2)cc1,2.59 µM (active),–
CCOc1ccc(CCN2C(=O)C(=O)N([C@@H](CC(C)C)CN3CCC[C@H]3CN3C(=O)C(=O)NC[C@@H]3Cc3ccccc3)C[C@@H]2CC(C)C)cc1,inactive,–
CC(=O)NC(=S)Nc1ccc(NC(=S)NC(=O)c2ccc([N+](=O)[O-])cc2)cc1,inactive,–
CCOc1ccccc1C(=O)Nc1ccc(S(=O)(=O)N2CCCCC2c2cccnc2)cc1 (centres undefined),18.4 µM (active),–
Cn1c(=O)n(C)c2cc(C(=O)Nc3ccc(Br)cc3)ccc21,inactive,–
CNC(=S)N/N=C/c1cn(Cc2ccc(C)cc2)c2ccccc12,18.4 µM (active),–
Cc1nn(C)c(Cl)c1CN1CCC(Oc2ccc(C(=O)N3CCCC3)cc2)CC1,inactive,–
COc1ccc(-c2cc(C(=O)N3CCN(c4ccc(F)cc4)CC3)no2)cc1,inactive,–
COc1ccc(CC(=O)NC2CCSc3ccccc32)cc1OC (centres undefined),inactive,–
CCCNC(=O)C1(C)CCCN(Cc2c(C)nn(-c3ccccc3)c2C)C1 (centres undefined),inactive,–
C#Cc1ccc([C@@H]2C=C(C(=O)O)O[C@H](OCCCCO)C2)cc1,inactive,–
Clc1ccc(C[n+]2cc(-c3ccc(Cl)cc3)n3c2CCC3)cc1,4.61 µM (active),–
CC(=O)Nc1cccc(C(=O)Nc2nc(C)cs2)c1,inactive,–
O=[N+]([O-])c1ccc(/C=C/c2ccc3cccnc3c2)cc1,7.94 µM (active),–
Cc1ccccc1NC(=O)c1nn(-c2ccc(F)c(F)c2)ccc1=O,inactive,–
